Assay results as given in article PMC7826789 (International Journal of Molecular Sciences, 2021).

Columns and labels:
Settings in all cases: Compound Concentration (nM):1000
CSNK2A2 = test system: CSNK2A2
CTK = test system: T1, CTK
T1 construct: gene MATK

DAPK1 = test system: DAPK1
DAPK2 = test system: DAPK2
DAPK3 = test system: DAPK3
DCAMKL1 = test system: T2, DCAMKL1
T2 construct: gene DCLK1

DCAMKL2 = test system: T3, DCAMKL2
T3 construct: gene DCLK2

DCAMKL3 = test system: T4, DCAMKL3
T4 construct: gene DCLK3

DDR1 = test system: DDR1
DDR2 = test system: DDR2
DLK = test system: T5, DLK
T5 construct: gene MAP3K12

DMPK2 = test system: T6, DMPK2
T6 construct: gene CDC42BPG

DMPK = test system: DMPK
DRAK1 = test system: T7, DRAK1
T7 construct: gene STK17A

DRAK2 = test system: T8, DRAK2
T8 construct: gene STK17B

DYRK1A = test system: DYRK1A
DYRK1B = test system: DYRK1B
DYRK2 = test system: DYRK2
EGFR(E746-A750del) = test system: EGFR(E746-A750del)
EGFR(G719C) = test system: EGFR(G719C)
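Note: KINOMEscan scanMAX binding as percent activity remaining versus control; lower means stronger binding.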

COc1cccc(-n2ncc3c(N/N=C/c4ccncc4)ncnc32)c1 [GW784752X]
Percent Control (CSNK2A2): 2.9% | Percent Control (CTK): 99% | Percent Control (DAPK1): 100% | Percent Control (DAPK2): 94% | Percent Control (DAPK3): 93% | Percent Control (DCAMKL1): 86% | Percent Control (DCAMKL2): 100% | Percent Control (DCAMKL3): 71% | Percent Control (DDR1): 100% | Percent Control (DDR2): 100% | Percent Control (DLK): 82% | Percent Control (DMPK2): 100% | Percent Control (DMPK): 100% | Percent Control (DRAK1): 73% | Percent Control (DRAK2): 87% | Percent Control (DYRK1A): 18% | Percent Control (DYRK1B): 95% | Percent Control (DYRK2): 17% | Percent Control (EGFR(E746-A750del)): 75% | Percent Control (EGFR(G719C)): 90%

CN(C)c1cc2c(Nc3ccc4c(cnn4Cc4ccccc4)c3)ncnc2cn1 [GW282974X]
Percent Control (CSNK2A2): 65% | Percent Control (CTK): 100% | Percent Control (DAPK1): 100% | Percent Control (DAPK2): 91% | Percent Control (DAPK3): 100% | Percent Control (DCAMKL1): 85% | Percent Control (DCAMKL2): 100% | Percent Control (DCAMKL3): 100% | Percent Control (DDR1): 66% | Percent Control (DDR2): 100% | Percent Control (DLK): 82% | Percent Control (DMPK2): 48% | Percent Control (DMPK): 95% | Percent Control (DRAK1): 69% | Percent Control (DRAK2): 100% | Percent Control (DYRK1A): 93% | Percent Control (DYRK1B): 100% | Percent Control (DYRK2): 73%

Cl.c1ccc(Cc2nc3ccc(Nc4ncnc5ccccc45)cc3[nH]2)cc1 [GR269666A]
Percent Control (CSNK2A2): 100% | Percent Control (CTK): 100% | Percent Control (DAPK1): 100% | Percent Control (DAPK2): 99% | Percent Control (DAPK3): 96% | Percent Control (DCAMKL1): 90% | Percent Control (DCAMKL2): 100% | Percent Control (DCAMKL3): 100% | Percent Control (DDR1): 100% | Percent Control (DDR2): 100% | Percent Control (DLK): 83% | Percent Control (DMPK2): 100% | Percent Control (DMPK): 100% | Percent Control (DRAK1): 68% | Percent Control (DRAK2): 100% | Percent Control (DYRK1A): 100% | Percent Control (DYRK1B): 100% | Percent Control (DYRK2): 73% | Percent Control (EGFR(E746-A750del)): 70% | Percent Control (EGFR(G719C)): 0%

COc1ccc2c(-c3ccnc(Nc4cccc(OC(F)(F)F)c4)n3)cnn2n1 [GW810372X]
Percent Control (CSNK2A2): 59% | Percent Control (CTK): 100% | Percent Control (DAPK1): 100% | Percent Control (DAPK2): 98% | Percent Control (DAPK3): 100% | Percent Control (DCAMKL1): 100% | Percent Control (DCAMKL2): 100% | Percent Control (DCAMKL3): 100% | Percent Control (DDR1): 100% | Percent Control (DDR2): 100% | Percent Control (DLK): 92% | Percent Control (DMPK2): 100% | Percent Control (DMPK): 100% | Percent Control (DRAK1): 81% | Percent Control (DRAK2): 100% | Percent Control (DYRK1A): 35% | Percent Control (DYRK1B): 13% | Percent Control (DYRK2): 45% | Percent Control (EGFR(E746-A750del)): 99% | Percent Control (EGFR(G719C)): 97%

C[C@@H](Oc1cc(-n2cnc3ccc(OC4CCN(C)CC4)cc32)sc1C(N)=O)c1ccccc1Cl [GSK579289A]
Percent Control (CSNK2A2): 8.4% | Percent Control (CTK): 100% | Percent Control (DAPK1): 29% | Percent Control (DAPK2): 49% | Percent Control (DAPK3): 28% | Percent Control (DCAMKL1): 70% | Percent Control (DCAMKL2): 83% | Percent Control (DCAMKL3): 89% | Percent Control (DDR1): 92% | Percent Control (DDR2): 90% | Percent Control (DLK): 78% | Percent Control (DMPK2): 100% | Percent Control (DMPK): 80% | Percent Control (DRAK1): 100% | Percent Control (DRAK2): 93% | Percent Control (DYRK1A): 100% | Percent Control (DYRK1B): 100% | Percent Control (DYRK2): 49% | Percent Control (EGFR(E746-A750del)): 92% | Percent Control (EGFR(G719C)): 81%

NS(=O)(=O)c1ccc(N/N=C2\C(=O)Nc3ccc(C(=O)NCCc4c[nH]cn4)cc32)cc1 [GW300660X]
Percent Control (CSNK2A2): 1.4% | Percent Control (CTK): 100% | Percent Control (DAPK1): 44% | Percent Control (DAPK2): 100% | Percent Control (DAPK3): 15% | Percent Control (DCAMKL1): 65% | Percent Control (DCAMKL2): 100% | Percent Control (DCAMKL3): 100% | Percent Control (DDR1): 100% | Percent Control (DDR2): 100% | Percent Control (DLK): 100% | Percent Control (DMPK2): 100% | Percent Control (DMPK): 100% | Percent Control (DRAK1): 3.8% | Percent Control (DRAK2): 12% | Percent Control (DYRK1A): 50% | Percent Control (DYRK1B): 100% | Percent Control (DYRK2): 11% | Percent Control (EGFR(E746-A750del)): 100% | Percent Control (EGFR(G719C)): 100%

COc1ccccc1-c1cc(/C=C2\C(=O)Nc3ncc(Br)cc32)cc(Br)c1O [GW442130X]
Percent Control (CSNK2A2): 72% | Percent Control (CTK): 99% | Percent Control (DAPK1): 100% | Percent Control (DAPK2): 88% | Percent Control (DAPK3): 88% | Percent Control (DCAMKL1): 100% | Percent Control (DCAMKL2): 100% | Percent Control (DCAMKL3): 89% | Percent Control (DDR1): 92% | Percent Control (DDR2): 100% | Percent Control (DLK): 100% | Percent Control (DMPK2): 100% | Percent Control (DMPK): 100% | Percent Control (DRAK1): 85% | Percent Control (DRAK2): 100% | Percent Control (DYRK1A): 59% | Percent Control (DYRK1B): 68% | Percent Control (DYRK2): 95% | Percent Control (EGFR(E746-A750del)): 100% | Percent Control (EGFR(G719C)): 100%

Nc1ncnc2occ(-c3ccc(NC(=O)Nc4cc(C(F)(F)F)ccc4F)cc3)c12 [GW770249X]
Percent Control (CSNK2A2): 93% | Percent Control (CTK): 70% | Percent Control (DAPK1): 100% | Percent Control (DAPK2): 100% | Percent Control (DAPK3): 98% | Percent Control (DCAMKL1): 78% | Percent Control (DCAMKL2): 76% | Percent Control (DCAMKL3): 100% | Percent Control (DDR1): 0% | Percent Control (DDR2): 1.3% | Percent Control (DLK): 90% | Percent Control (DMPK2): 96% | Percent Control (DMPK): 100% | Percent Control (DRAK1): 100% | Percent Control (DRAK2): 96% | Percent Control (DYRK1A): 100% | Percent Control (DYRK1B): 100% | Percent Control (DYRK2): 86% | Percent Control (EGFR(E746-A750del)): 91% | Percent Control (EGFR(G719C)): 89%

CCS(=O)(=O)c1ccc(OC)c(Nc2ncc(-c3cccc(OC)c3)o2)c1 [GW580509X]
Percent Control (CSNK2A2): 4.4% | Percent Control (CTK): 100% | Percent Control (DAPK1): 100% | Percent Control (DAPK2): 90% | Percent Control (DAPK3): 100% | Percent Control (DCAMKL1): 81% | Percent Control (DCAMKL2): 100% | Percent Control (DCAMKL3): 100% | Percent Control (DDR1): 59% | Percent Control (DDR2): 100% | Percent Control (DLK): 88% | Percent Control (DMPK2): 100% | Percent Control (DMPK): 100% | Percent Control (DRAK1): 100% | Percent Control (DRAK2): 100% | Percent Control (DYRK1A): 39% | Percent Control (DYRK1B): 41% | Percent Control (DYRK2): 23% | Percent Control (EGFR(E746-A750del)): 81% | Percent Control (EGFR(G719C)): 100%

Cl.O=C(Nc1ccc(Oc2ccc3[nH]c(NC(=O)c4ccco4)nc3c2)cc1)Nc1cc(C(F)(F)F)ccc1F [GW683134A]
Percent Control (CSNK2A2): 91% | Percent Control (CTK): 100% | Percent Control (DAPK1): 100% | Percent Control (DAPK2): 83% | Percent Control (DAPK3): 89% | Percent Control (DCAMKL1): 87% | Percent Control (DCAMKL2): 100% | Percent Control (DCAMKL3): 82% | Percent Control (DDR1): 0% | Percent Control (DDR2): 5.1% | Percent Control (DLK): 86% | Percent Control (DMPK2): 82% | Percent Control (DMPK): 100% | Percent Control (DRAK1): 100% | Percent Control (DRAK2): 100% | Percent Control (DYRK1A): 100% | Percent Control (DYRK1B): 93% | Percent Control (DYRK2): 83% | Percent Control (EGFR(E746-A750del)): 92% | Percent Control (EGFR(G719C)): 100%
